Arbovirus anti = antivirals against arbovirus infection, primary screen, cell-based, full library, 10K replicate subset; AID 1251, 2008; arbovirus infection cell-based antiviral screen; inhibition, % at 10 µM; 200,000 compounds, 0.37% hits; in the data active means inhibition above about 30%
Hck Nef HTS = inhibitors of Nef-activated human Hck kinase, primary screen, biochemical, Z-Lyte FRET, 384-well, Hck-YEEI; Tyrosine-protein kinase HCK (Homo sapiens), P08631; AID 463187, 2010; Recombinant Hck-YEEI plus Nef, Z-Lyte FRET kinase assay; inhibition, % at 20 µM; 220,000 compounds, 0.68% hits;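 active means Hck-Nef kinase inhibition above about 50%, limit read from the data; inactive means inhibition below that limit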;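 further: 0% = DMSO with Hck plus Nef and 100% = Hck alone without Nef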
EP2 antag = human EP2 receptor antagonists, primary screen, TR-FRET cAMP, C6 glioma cells; Prostaglandin E2 receptor EP2 subtype (Homo sapiens), P43116; C6 glioma cells expressing human EP2; cells stimulated with saturating PGE2; inhibition, % at 25 µM; 260,000 compounds, 0.52% hits; AID 1422, 2008;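 active means percent inhibition above 40 after rounding to a whole number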;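 further: rat C6 glioma host cells with rolipram phosphodiesterase inhibitor present; the protocol text gives 20 µM as final concentration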
EP2 modulator = EP2 receptor modulators, cAMP readout, primary screen, cell-based, HTRF cAMP, PGE2 stimulation; induction, % at 25 µM; AID 940, 2007; EP2-expressing cells, cAMP HTRF FRET, PGE2 co-stimulation; 260,000 compounds, 0.83% hits;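 active means compounds whose cAMP rise, as percent of the full-agonist control response, exceeds 60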;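 further: rat C6 glioma line stably carrying human EP2 under a CMV promoter; the protocol text gives 20 µM as final concentration; 100% = response of wells given 1 µM PGE2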
p97 inhibitor = inhibitors of human p97 ATPase, primary screen, biochemical | Transitional endoplasmic reticulum ATPase (Homo sapiens), P55072 | recombinant p97 ATPase, Kinase-Glo ATP luminescence, 3 h | inhibition, % at 8 µM | 220,000 compounds, 0.42% hits; in the data active means inhibition above about 15%;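 further: 0% = DMSO vehicle and 100% = wells lacking enzyme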
Target sequence (P55072 whole entry, looked up): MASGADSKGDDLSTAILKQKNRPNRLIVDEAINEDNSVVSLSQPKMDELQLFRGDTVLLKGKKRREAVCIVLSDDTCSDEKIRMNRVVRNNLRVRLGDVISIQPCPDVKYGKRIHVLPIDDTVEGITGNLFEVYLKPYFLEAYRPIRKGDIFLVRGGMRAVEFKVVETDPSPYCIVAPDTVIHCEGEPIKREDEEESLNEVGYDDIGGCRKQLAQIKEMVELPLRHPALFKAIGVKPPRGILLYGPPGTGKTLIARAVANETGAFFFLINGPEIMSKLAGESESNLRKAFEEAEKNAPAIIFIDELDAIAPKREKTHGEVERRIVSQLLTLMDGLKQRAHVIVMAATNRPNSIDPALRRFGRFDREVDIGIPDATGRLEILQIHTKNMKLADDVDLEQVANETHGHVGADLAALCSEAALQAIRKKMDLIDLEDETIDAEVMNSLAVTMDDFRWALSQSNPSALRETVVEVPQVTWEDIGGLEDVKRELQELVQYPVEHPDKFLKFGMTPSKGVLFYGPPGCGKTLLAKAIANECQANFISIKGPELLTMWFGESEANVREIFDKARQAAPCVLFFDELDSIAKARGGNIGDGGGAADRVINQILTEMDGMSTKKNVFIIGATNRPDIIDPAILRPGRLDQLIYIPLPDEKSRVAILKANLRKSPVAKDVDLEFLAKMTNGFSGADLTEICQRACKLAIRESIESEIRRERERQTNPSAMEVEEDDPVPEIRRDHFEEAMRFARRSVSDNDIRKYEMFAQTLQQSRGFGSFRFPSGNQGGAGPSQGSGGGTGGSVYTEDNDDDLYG
EP2 cAMP induct = cAMP induction in EP2, EP4, beta2-AR and parental cells, confirmation, counter-screen for EP2 modulator project, cell-based, five parallel assays, C6 glioma, HEK293; AID 1080, 2008; calls only at 20 µM (by protocol); 1,300 compounds, 47% hits; shares compounds with EP2 modulator; cAMP HTRF induction; plus low (about EC15) PGE2 agonist;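 active means cAMP induction above 50% in the main assay while under 30% in all four parallel counter assays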;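 further: rat C6 glioma cells stably expressing human EP2 receptor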
p97 confirm = p97 ATPase inhibitors, retest, confirmation, biochemical; shares compounds with p97 inhibitor; recombinant p97 ATPase, Kinase-Glo ATP luminescence; inhibition, % at 8 µM; 760 compounds, 44% hits; AID 1517, 2009;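 active means percent inhibition of p97 ATPase above a set limit, the primary screen's mean plus 3 SD, cut at about 15% in these data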;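 further: 0% = DMSO wells and 100% = wells lacking p97 protein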
* marks the source's active call; other numbers are inactive results; i = inactive; . = no result shown; + = active, no number. Hits are enriched below; roughly 2.4% of the tested compounds scored in any of these assays.

SMILES | Arbovirus anti | Hck Nef HTS | EP2 antag | EP2 modulator | p97 inhibitor | EP2 cAMP induct | others
C=CCSc1nc2ccsc2c(=O)n1-c1ccccc1 | 1 | 2 | 5 | 68* | 7 | i
O=c1c2ccccc2nc(/C=C/c2cccnc2)n1Cc1ccccc1 | 3 | 19 | 3 | 16 | 2 | .
CCOC(=O)c1oc2ccccc2c1NC(=O)c1cccc(OC)c1OC | -15 | 0 | 10 | 66* | -3 | i
Cc1onc(-c2ccccc2Cl)c1C(N)=O | 14 | 7 | 11 | 19 | 5 | .
O=C(c1nccs1)C1CCN(C(=O)Cc2c(F)cccc2Cl)CC1 | . | . | . | -18 | . | .
CC(C)C(=O)c1cc2c(cc1NC(=O)c1ccccc1)OCCO2 | -2 | -1 | 3 | 71* | 2 | +
CC1=CC(C)(C)N2C(=O)C3(SCC(=O)N3c3ccc(F)cc3)c3cc(C)cc1c32 (stereo unspecified) | 6 | 2 | 3 | 76* | -4 | +
C/[N+]([O-])=C\c1coc2ccccc2c1=O | 3 | 2 | 8 | 24 | 4 | .
O=C(c1ccco1)N(CC1CCCO1)c1nc(-c2ccccc2)cs1 (stereo unspecified) | -15 | 0 | 10 | 66* | -2 | i
CC(=O)c1ccc2c(c1)C1C=CCC1C(c1ccc(S(=O)(=O)N3CCOCC3)cc1)N2 (stereo unspecified) | -2 | 8 | 26 | -43 | 5 | .
Cc1cc(C)c2cc3cc(C(=O)O)sc3nc2c1 | . | . | 13 | 0 | . | .
CCOc1ccc(OCC)c(NC(=O)CSc2nc(C)nc3sc(C)c(C)c23)c1 | . | . | 10 | 42 | . | .
CCOC(=O)/C(C(N)=NCCCO)=C(/O)c1ccccc1 | 5 | 2 | 17 | -15 | 0 | .
COc1cc(Cl)ccc1NC(=O)c1cnn2c(C)cc(C)nc12 | . | . | 6 | 1 | . | .
COc1ccc(C2CC(c3cccs3)=NN2C(=O)c2ccc(Br)o2)cc1 (stereo unspecified) | 0 | -2 | 9 | 51 | -2 | i
CC(=O)N(Cc1cc2cccc(C)c2n2nnnc12)C1CCCC1 | . | . | 7 | -9 | . | .
CCSc1ncnc2c1sc1nc(-c3ccco3)c3c(c12)CC(C)(C)OC3 | 3 | 4 | . | 45 | 3 | .
CCn1c2cc(C)oc2c2cnn(CC(=O)NCC3CC3)c(=O)c21 | . | . | . | -67 | . | .
O=C(Nc1nnc(SCC(=O)N2CCCCC2)s1)c1ccc(F)cc1 | . | . | 12 | 12 | . | .
CC1=Nc2ccccc2/C1=C/c1sc(=S)n(-c2cccc(C(=O)O)c2)c1O | -7 | 4 | 7 | 71* | 16* | + | p97 confirm=35*
CCc1ccc(C2=Nn3c(nnc3-c3cccs3)SC2)cc1 | 2 | -1 | 15 | 89* | 19* | + | p97 confirm=4
CCN1CCCC1CN(Cc1cc2cc(OC)c(OC)cc2[nH]c1=O)C(=O)Nc1ccc(Cl)cc1 (stereo unspecified) | . | . | 30 | -49 | . | .
Cc1ccc2nc(/C(C#N)=C\c3ccc([N+](=O)[O-])o3)[nH]c2c1 | -37 | 3 | 64* | -40 | 16* | . | p97 confirm=32*
COC(=O)c1[nH]c2ccccc2c1NS(=O)(=O)c1ccc(F)c(C)c1 | -2 | 1 | 4 | 77* | 2 | +
CCCCn1c(C)cc(C)c(S(=O)(=O)c2ccccc2C)c1=O | 6 | 0 | 11 | 78* | -8 | +
Cc1ccc(C2=NN(CC(=O)NC(C)C)C(=O)c3cc4ccccc4n3C2)cc1 | . | . | . | -27 | . | .
COc1cc(/C=C2/SC(=Nc3ccc(O)cc3)NC2=O)cc(OC)c1O | -8 | 32 | 2 | 3 | 26* | . | p97 confirm=20*
Cc1cc2c(cc3c(=O)n(CC(=O)NCc4cccs4)nc(C)n32)s1 | . | . | . | 11 | . | .

High-throughput results: PubChem BioAssay, several laboratories
